Hits are enriched below; roughly 10% of the tested compounds scored in any of these assays.
HP1b chromo inh: blocks HP1-beta chromodomain binding to methylated histone tails; P83916; AlphaScreen HP1-beta / biotin-H3K9me3 peptide binding; Potency, µM (top dose mostly 114 µM), usual class: inhibitors; hit rate 0.56% among 390,000; note: nearly all actives have a fitted effect of over 70% in size
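HP1-beta protein (50 nM final) preincubated 30 min at room temperature with biotinylated H3(1-18)K9me3 peptide (50 nM) in PBS pH 7.4, 0.01% Tween-20, then compound added for 30 min. AlphaScreen streptavidin donor/nickel chelate acceptor beads (10 ug/mL final), 30 min dark, luminescence read.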
JMJD2A Tudor inh: JMJD2A Tudor domain (human) inhibition; O75164; AlphaScreen JMJD2A-Tudor / H3K4me3 peptide binding; Potency, µM (titrated, usually from 114 µM), most hits filed as inhibitors; hit rate 4.4% among 390,000; note: nearly all actives have a fitted effect of over 50% in size
G9a block: G9a (human) methyltransferase inhibition | G9a H3K9 monomethylation, AlphaScreen, 2 h | Potency, µM (doses to about 102 µM), most hits filed as inhibitors | hit rate 8.8% among 350,000; note: nearly all actives have a fitted effect of over 75% in size
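Methyltransferase reactions run at room temperature for 2 h (20 nM enzyme, 500 nM biotin-H3K9 peptide, 20 uM SAM) after a 15 min compound preincubation; product detected by AlphaScreen beads and anti-H3K9me1 antibody.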
GLS inhibitor: blocks human kidney-isoform glutaminase activity | GLS enzymatic activity, qHTS titration | Potency, µM (titrated, usually from 45.5 µM), usual class: inhibitors | hit rate 0.21% among 410,000 | AID 624170
Target sequence (O94925 whole entry, looked up, canonical isoform): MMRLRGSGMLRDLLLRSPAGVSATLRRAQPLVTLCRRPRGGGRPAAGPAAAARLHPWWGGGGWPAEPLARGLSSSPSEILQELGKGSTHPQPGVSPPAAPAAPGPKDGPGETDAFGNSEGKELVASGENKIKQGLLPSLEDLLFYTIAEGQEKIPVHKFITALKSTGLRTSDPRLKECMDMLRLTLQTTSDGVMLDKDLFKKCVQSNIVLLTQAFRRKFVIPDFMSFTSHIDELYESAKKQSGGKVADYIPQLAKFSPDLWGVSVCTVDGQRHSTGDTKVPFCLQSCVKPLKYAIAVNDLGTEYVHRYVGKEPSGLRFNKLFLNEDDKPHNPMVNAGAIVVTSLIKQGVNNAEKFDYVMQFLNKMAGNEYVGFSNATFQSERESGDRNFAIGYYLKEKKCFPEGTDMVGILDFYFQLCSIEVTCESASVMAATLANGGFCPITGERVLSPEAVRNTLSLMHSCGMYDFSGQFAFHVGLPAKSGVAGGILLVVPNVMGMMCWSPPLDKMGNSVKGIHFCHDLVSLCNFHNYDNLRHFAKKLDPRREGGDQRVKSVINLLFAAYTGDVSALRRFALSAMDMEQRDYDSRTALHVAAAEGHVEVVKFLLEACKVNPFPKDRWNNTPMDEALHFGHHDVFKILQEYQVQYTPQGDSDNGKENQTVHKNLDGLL
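Enzyme dispensed in phosphate buffer (45 mM, pH 8.2, 0.02% Tween-20), compounds pinned in, then 1 mM L-glutamine solution and the glutamate oxidase–HRP–Amplex Red mix added; fluorescence read immediately and again after 30 min at room temperature.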
BAZ2B inh: blocks human BAZ2B. AlphaScreen BAZ2B-H3K14Ac peptide displacement. hit rate 4.4% among 360,000. AID 504333. Q9UIF8. Potency, µM (highest dose often 114 µM), most hits filed as inhibitors; note: nearly all actives have a fitted effect of over 60% in size
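Inhibition is scored as reduced AlphaScreen emission. The BAZ2B/b-H3(5-23)K14Ac complex (50 nM each) in PBS pH 7.4, 0.01% Tween-20 meets compound (up to 110 uM) for 30 min at RT before bead addition.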
Numbers stand for hits; . = inactive; ? = inconclusive; / = not tested or not shown; [ ] = dose if it differs, or a comment. Calls come from the whole dose curve; as a rule, active = well fitted curve in the direction sought with a large enough effect; inconclusive = small, poorly fitted or top-dose-only effect, or another doubt; inactive = no such curve, though single readings can be large; an effect the other way counts as inactive or inconclusive.

SMILES	HP1b chromo inh	JMJD2A Tudor inh	G9a block	GLS inhibitor	BAZ2B inh
COc1ccc(OCCOCCOc2ccc(C)cc2[N+](=O)[O-])cc1	.	.	.	.	.
CN1C(=O)/C(=C/c2ccc(C(=O)Nc3ccc(O)cc3C(=O)O)cc2)SC1=S	45µM	45µM	.[0.0925 µM]	?	22µM
CCOC(=O)N1CCN(C(=O)c2ccc3c(=O)n(Cc4ccccc4OC)c(=S)[nH]c3c2)CC1	.	.	.	?	.
CCCS(=O)(=O)N1CCCC(C(=O)c2ccccc2OC)C1 (centres undefined)	.	.	.	.	.
CCn1c(O)c(/C=N/n2cnnc2)sc1=S	.	56µM	18µM	.	?
S=c1nc[nH]c2c1ncn2-c1ccccc1	.	0.63µM	/	.	/
COc1cccc(CN2CCCN(Cc3ccc(F)cc3)S2(=O)=O)c1	.	.	?	.	.
N#Cc1ccccc1-c1ccc2ncnc(NCCN3CCOCC3)c2c1	/	/	.[0.501 µM]	/	/
CC(=O)Nc1ccc2c(c1)Cc1cc(N3C(=O)C=CC3=O)ccc1-2	?	7.1µM	/	.	/
CCCn1nnnc1NC(=O)c1cc(Cl)ccc1Cl	.	39.8µM	8.91µM	.	56.2µM
C#CCN(Cc1ccco1)C(=O)c1cc(COc2ccc(F)cc2Cl)on1	.	.[11.4 µM]	/	.	70.8µM
O=[N+]([O-])c1ccc(-c2ccc(/C=N/Nc3nc(NCc4ccccc4)nc(N4CCOCC4)n3)o2)cc1	.	.	25µM	.	?
COc1cccc(CNC(=O)Cn2c(=O)oc3cc(S(=O)(=O)N4CCCC4)ccc32)c1	.	.	.	.	.
COc1ccc(C(=O)CN2C(=O)c3ccccc3S2(=O)=O)cc1Br	.	.	50µM	.	.
N/C(=N\N=C/c1ccc(F)cc1)N/N=C\c1ccc(F)cc1	.	?	50.1µM	.	?
CSc1[nH]c(=O)c(C(=O)O)cc1C#N	.	.	.[12.7 µM]	.	50.1µM
CCN(C(=O)c1coc(=O)c2ccccc12)c1ccccc1C	.	.	.	.	.
CCCOCc1cc(CN2CCN(c3ccccc3OC)CC2)c(O)c2ncccc12	.	20µM	?	.	4.5µM
CC(C)(C)OC(=O)N1CCC(c2c(C(=O)NCc3ccc4c(c3)OCO4)cnn2-c2ccc(F)cc2F)CC1	.	.	.	.	.
CC(Sc1nc(N)cc(N)n1)C(=O)NCC1CCCO1 (centres undefined)	.	.	.[12.7 µM]	.	.
COc1cc(OC)c2c(C)c(CC(=O)NCc3ccccc3OC)c(=O)oc2c1	.	.	.	.	.
Cc1ccccc1N1C(=O)CC(Nc2ccc3c(c2)OCO3)C1=O (centres undefined)	.	.	39.8µM	.	?
CCCn1c2ccc(C)cc2c2nnc(SCCN3CCCCC3)nc21	.	.	8.9µM	.	.
COC(=O)CSc1nc(-c2cccs2)ccc1C#N	.	.	32µM	.	.
ClCC1NCC(c2ccccc2Cl)c2c1[nH]c1ccccc21 (centres undefined)	.	?	?	.	45µM
SMILES	HP1b chromo inh	JMJD2A Tudor inh	G9a block	GLS inhibitor	BAZ2B inh
O=C(COc1ccc(Br)cc1Cl)NC(=S)Nc1ccccn1	.	.	79µM	.	.
COc1ccc(OCc2ccc(C(=O)NN)cc2)cc1	.	?	44.7µM	.	.
C#CCOCCOCCOCCNc1nc(N2CCN(C(=O)CCCCCCCCCCNC(=O)[C@H](CO)n3cc(CCCSC)nn3)CC2)nc(N2CCN(C(=O)CCCCCCCCCCNC(=O)[C@H](CCCCN)n3cc(C[C@@H](C)CC)nn3)CC2)n1	/	/	.[12.7 µM]	/	?
Cc1cccc(-n2c(=O)c3c(c4cc(C)ccc4n3C)n(Cc3ccccc3F)c2=O)c1	.	.	.	.	.
NC(=O)c1ccc(Oc2cccc3cccnc23)c([N+](=O)[O-])c1	.	.	.	.	.
COc1ccccc1N1CCN(C(=O)CCCn2c(=S)[nH]c3ccccc3c2=O)CC1	/	/	/	.	/
CC(Oc1cccc(Cl)c1)C(=O)Nc1ccc(S(=O)(=O)NC2=NCCCCC2)cc1 (centres undefined)	.	.	35µM	.	.
C[C@@H]1CN([C@@H](C)CO)C(=O)CCCn2nncc2CO[C@@H]1CN(C)S(=O)(=O)c1ccc(Oc2ccccc2)nc1	/	/	/	.	/
O=c1c(-c2cccs2)nc2cnc(N3CCNCC3)nc2n1C1CC1	/	/	.[0.501 µM]	/	/
Cc1cc2oc(=O)cc(CN3CCCCC3C)c2cc1C (centres undefined)	.	.	50µM	.	.
COc1ccc(/C=C(\NC(=O)c2ccc(OC)cc2)C(=O)NC(CCSC)C(=O)O)cc1 (centres undefined)	.	?	.[2.33 µM]	.	.
O=C1C(=C(c2ccccc2)N2CCOCC2)Cc2ccccc21	/	/	/	.	/
CCCS(=O)(=O)N1CCN(Cc2ccc(OCc3ccccc3)c(OC)c2)CC1	?	28µM	/	.	/
O=C(COC(=O)c1ccc([N+](=O)[O-])o1)Nc1ccc2c(c1)OC(F)(F)O2	/	/	/	.	/
Cc1nc(SCC(=O)N(CC(C)C)C2CCS(=O)(=O)C2)c(C#N)c(C)c1C (centres undefined)	.	.	50µM	.	.
CCOc1ccc(NC(=O)N(CCN2CCOCC2)Cc2ccc3c(c2)CCCN3CC)cc1	?	56µM	.[0.501 µM]	.	45µM
On1cnnc1-c1ccccc1	.	.	.	.	.
CCOC1=C2CN(S(=O)(=O)c3ccc(C)cc3)[C@@H](c3ccc(CC)cc3)C[C@H]2[C@H]2C(=O)N(c3ccccc3)C(=O)[C@H]2C1	/	/	/	.	/
CCC(c1nnnn1Cc1ccc2c(c1)OCO2)N1CCN(c2ccc(F)cc2)CC1 (centres undefined)	.	?	.	.	?
COc1ccc(CCN(Cc2cc3ccc(C)cc3n3nnnc23)C(C)=O)cc1OC	.	11µM	.	.	.
COc1ccc(CCNC(=O)CSCc2nc(-c3ccc(OC)c(OC)c3)oc2C)cc1OC	.	.	.	.	?
c1ccc(COc2ccc(OCCCNC3CCCC3)cc2)cc1	.	5.01µM	?	.	44.7µM
O=C(CSc1ncc(-c2ccc(Cl)cc2)[nH]1)Nc1ccccc1F	.	.	10µM	.	.
O=C(CSc1nnc(CNC(=O)c2ccco2)o1)Nc1ccc(Br)cc1	.	.	10µM	.	?
CCc1ccc2[nH]c(=O)c(CN(Cc3ccccc3)Cc3nnnn3Cc3ccccc3)cc2c1	.	.	/	/	/
SMILES	HP1b chromo inh	JMJD2A Tudor inh	G9a block	GLS inhibitor	BAZ2B inh
N=C1/C(=C\c2coc3ccc(O)cc3c2=O)C(=O)N=C2SC=CN12	.	.	/	.	?
COc1cc(Sc2ccc(C)cc2)c(OC)cc1N	28.2µM	22.4µM	3.55µM	.	14.1µM
CSc1ccc(/C=C/C(=O)N2CCCN(C)CC2)cc1	.	.	22.4µM	.	.
CCN1CCN(c2ccc(S(=O)(=O)N3CCCCC3)cc2NC(=O)c2ccc(OC(F)F)cc2)CC1	.	.	14.1µM	.	.
COC(=O)c1ccnc(/C=N/O)c1	.	35µM	?	.	50µM
COc1ccc(S(=O)(=O)NCc2ccncc2)cc1NC(=O)c1ccccc1F	.	.	?	.	.
COc1ccc(C(C)=O)cc1COC(=O)CSC(C)C(=O)Nc1cc(C)on1 (centres undefined)	.	.	.	.	.
CNc1nc(-c2ccccc2)c(-c2ccccc2)s1	.	.	/	/	/
COc1ccc(COCC(O)CN2CCC(CN3C(=O)c4cccc5cccc(c45)C3=O)CC2)cc1OC (centres undefined)	.	.	79µM	.	.
COc1ccc(C(CCNCc2ccc(N(C)C)cc2)c2ccccc2)cc1 (centres undefined)	39.8µM	25.1µM	.[2.33 µM]	.	11.2µM
CC(C)CNC(=O)C1CCN(CC2CCCCC2)CC1	.	79µM	/	.	.
CC(=O)c1cccc(NC(=O)CSc2ccc(-c3ccco3)nn2)c1	.	?	32µM	.	.
CCN(C(=O)COC(=O)c1cccnc1SC)c1c(N)n(Cc2ccccc2)c(=O)[nH]c1=O	.	.	.[12.7 µM]	.	.
COc1cccc(CCC(=O)N(C)C2CCCN(Cc3ccccc3F)C2)c1 (centres undefined)	.	.	.	.	.

Screens (PubChem)
